Test results taken from PubChem BioAssay AID1159583 (ICCB-Longwood Screening Facility, Harvard Medical School, 2016).
“And” between values parts separate entries of the source, which are not always exact repeats. Identical values can stand only once. The whole screen tested about 300,000 compounds, of which about 310 (0.1%) were called active. Rule as the data show it: active = fluorescence inhibition mostly above about 23% (no sharp cut-off); inactive = mostly below about 17%. The sample as a whole holds a higher share of actives than the screen did.

assay: hypoxia reporter signal reduction in M. tuberculosis – fluorescence, absorbance growth readout, primary screen (AID 1159583); details: M. tuberculosis hypoxia-regulated fluorescent reporter, stronger effect = higher value, concentration not given here; growth inhibition: measured here: M. tuberculosis growth (absorbance)

Row | SMILES | fluorescence inhibition | growth inhibition
1 | CC(Cc1ccccc1)=NNC(=O)CNC(=O)c1cccc(Br)c1 | -10% (inactive) | -2.78%
2 | CCOC(=O)NN=CC=Cc1ccco1 | 5.07% (inactive) | 6.05%
3 | Cc1cc(C(=O)NN=Cc2cn[nH]c2-c2ccccc2)cs1 | -3.45% (inactive) | -1.59%
4 | O=C(O)CC1c2cc(C(F)(F)F)ccc2S(=O)(=O)N1C1CCCCC1 (centres undefined) | 13.2% (inactive) | 14.6%
5 | O=C1CSC(=S)N1N=Cc1ccc(C(F)(F)F)cc1 | 17.6% (inactive) | 14.7%
6 | CC(=NNC(=O)C(=O)Nc1ccc(C)c(Cl)c1)c1ccncc1 | 9.7% (inactive) | 2.87%
7 | C=CCc1cccc(C=Nc2nc3ccccc3n2CC)c1O | 7.78% (inactive) | 3.33%
8 | CC(=NNC(=O)c1ccn(C)n1)c1cccc(NC(=O)c2ccncc2)c1 | -2.04% (inactive) | 6.06%
9 | C=CCNC(=S)NN=Cc1ccc(-c2cc(Cl)ccc2Cl)o1 | 6.01% (inactive) | 7.37%
10 | CC(=NNc1nc(C)cc(-c2ccccc2)n1)c1ccc(C)o1 | 5.64% (inactive) | 13.1%
11 | Cn1cc([N+](=O)[O-])c(C(=O)NN=Cc2ccc([N+](=O)[O-])cc2)n1 | -5.59% (inactive) | 5.33%
12 | Cc1ccc(C=NNC(=O)CCCOc2ccc(Cl)cc2Cl)cc1[N+](=O)[O-] | 1.7% (inactive) | 5.81%
13 | COc1cccc(C2Oc3ccc(Br)cc3C(=O)C2OC(=O)NC2CCCC2)c1 (centres undefined) | 2.63% (inactive) | 0.422%
14 | Cc1ccc(-c2c(C(=O)NN=Cc3ccc(C)o3)nnn2-c2nonc2N)cc1 | 3.86% (inactive) | 8.97%
15 | Nc1cnnc(NN=Cc2ccccc2)c1Cl | 7.6% (inactive) | 4.96%
16 | O=C(CCCCCCCCC(=O)NN=Cc1ccco1)NN=Cc1ccco1 | -1.23% (inactive) | 5.53%
17 | Cc1nn(-c2ccccc2)c(Cl)c1C=NNC(=O)c1cccc(S(=O)(=O)N2CCCC2)c1 | 10.2% (inactive) | 5.33%
18 | CCn1c(SCC(=O)NN=C(C)c2ccco2)nnc1-c1ccccc1 | -6.87% (inactive) | -5.95%
19 | CC(=NNC(=O)c1cc(-c2cccnc2)nc2ccccc12)c1ccc(O)cc1O | 2.22% (inactive) | 2.87%
20 | CC(C)c1ccc(NC(=O)NC2CCCCC2)cc1 | 20.8% (active) | 53%
21 | COc1ccc(C=NN=C(N)c2nonc2N)cc1 | 10.3% (inactive) | 6.79%

Row | SMILES | fluorescence inhibition | growth inhibition
22 | O=C(NN=Cc1ccccn1)c1cc(-c2ccccc2Cl)n[nH]1 | 10.9% (inactive) | 11.2%
23 | COc1cccc(CNC(=O)CN2C(=O)NC(Cc3ccccc3)(c3ccccc3)C2=O)c1 (centres undefined) | 26.4% (active) | 52.7%
24 | COC(=O)[C@]1(Cc2ccccc2)NC(c2ccc(-c3cccc(Cl)c3)c(OC)c2)C2C(=O)N(C)C(=O)C21 (some centres undefined) | 1.8% (inactive) | 8.95%
25 | CC(C)c1ccc(C=NNC(=O)c2cc(-c3cccc([N+](=O)[O-])c3)n[nH]2)cc1 | 16.3% (inactive) | 1.5%
26 | O=C1/C(=C\c2cccnc2)CN(Cc2ccccc2)C/C1=C\c1cccnc1 | 53.7% (active) | 35.7%
27 | O=C1C2CC3C=CC2(O3)C2OCCCN12 (centres undefined) | 8.99% (inactive) | 11.9%
28 | CSc1ccc(C=NNC(=O)CNc2ccc3ccccc3c2)cc1 | 3.37% (inactive) | -2.84%
29 | CCCCCC=CC1=CC(=O)CC(c2ccc(Cl)cc2)C1 (centres undefined) | -0.281% (inactive) | 11.6%
30 | CCCC(=O)O[C@]1(C(=O)CCl)C(C)CC2C3CCC4=CC(=O)C=C[C@]4(C)[C@@]3(F)C(=O)C[C@@]21C (some centres undefined) | -12.7% (inactive) | 2.62%
31 | COC(=O)CSc1nc2ccccc2c(=O)n1Cc1ccccc1 | 5.85% (inactive) | 20.4%
32 | CCN(CC)c1ccc(C=NNS(=O)(=O)c2cccc([N+](=O)[O-])c2)cc1 | -5.38% (inactive) | 0.14%
33 | COc1ccc(C=NNc2nc(=O)[nH]nc2C)cc1[N+](=O)[O-] | 5.04% (inactive) | 5.94%
34 | COC(=O)C1C[C@@]2(Br)c3ccccc3N(S(=O)(=O)c3ccccc3)C2N1C(=O)OC (some centres undefined) | -0.203% (inactive) | -1.54%
35 | C=C1CC(C(=O)NN=Cc2ccc(O)cc2)C1 | 2.24% (inactive) | 7.43%
36 | Oc1cccc(C=NNc2ncnc3c2ncn3Cc2ccccc2)c1 | 12.7% (inactive) | 4.03%
37 | COC(=O)C1=C(C)N(Cc2ccccc2)C(=NCc2ccco2)NC1c1cccc(F)c1 (centres undefined) | -3.36% (inactive) | 4.01%
38 | CC(CC(=O)Nc1ccc(Cl)cc1Cl)=NNC(=O)C(=O)N1CCCC1 | 11% (inactive) | 5.91%
39 | CCOc1ccc(-c2cc(C)[n+](CCN(CC)CC)c(-c3ccc(OCC)cc3)c2)cc1 | 53.9% (active) | 33.9%
40 | COc1ccc(-c2nn(-c3ccccc3)cc2C=NNC(=O)c2cccc(S(=O)(=O)Nc3ccccc3OC)c2)cc1 | 12.6% (inactive) | 0.139%
41 | O=C(NN=CC1CC2CCC1C2)C1CC1 (centres undefined) | -1.06% (inactive) | -3.88%
42 | COc1ccc(C2C=CCN(S(C)(=O)=O)C(C)C(=O)N2Cc2ccc(F)cc2)cc1 (centres undefined) | 18% (inactive) | 13.9%

Row | SMILES | fluorescence inhibition | growth inhibition
43 | COc1ccc(-c2sc3ccccc3c2C=Cc2ccc(OC)c(OC)c2)cc1 | 17.3% (inactive) | 10%
44 | CCC(C)CCN1C(Nc2ccccc2)=NCC1CC(C)C (centres undefined) | 2.94% (inactive) | 9.85%
45 | CC(=O)Nc1ccc(S(=O)(=O)NN=Cc2ccc(C)o2)cc1 | 7% (inactive) | -2.42%
46 | COc1cc(C=NNC(=S)NCc2ccccc2)ccc1OCC#N | 8.67% (inactive) | 7.58%
47 | CCOC(=O)C1C2COc3ccccc3C2N2C(=O)N(c3cccc(F)c3)C(=O)[C@@]12C (some centres undefined) | -2.44% (inactive) | 3.57%
48 | COc1ccc(C=NNC(=O)c2ccccc2OC)cc1COc1ccccc1[N+](=O)[O-] | 1.62% (inactive) | -1.45%
49 | COc1ccc2c(Cl)c(C(=O)NN=Cc3c(C)[nH]c4ccccc34)sc2c1 | 12.9% (inactive) | -1.23%
50 | COc1ccc(C=NNc2c(Cl)cc(Cl)cc2Cl)cc1CN1CCOCC1 | -4.05% (inactive) | 12.6%
51 | COC(=O)c1ccc(C=NNC(=O)c2ccc3nc[nH]c3c2)cc1 | 3.23% (inactive) | -1.77%
52 | CCOc1c2ccc(C(=O)NC(C)C3CCCCC3)cc2nn1CCOC (centres undefined) | 1.7% (inactive) | 7.24%
53 | C[C@@]12C(=O)N(Cc3ccco3)CC(=O)N1C1c3cc(Cl)ccc3OCC1C2c1ccccc1 (some centres undefined) | -6.06% (inactive) | 1.32%
54 | CC(C)(O)C1C2OC(=O)C1[C@]1(O)CC3O[C@]34C(=O)OC2[C@]14C (some centres undefined) (tested in a mixture with another compound) | -0.0447% (inactive) | 5.86%
55 | CC(=NNC(=S)NC1CCCCC1)c1ccc(OC(F)F)cc1OC(F)F | 2.47% (inactive) | 1.1%
56 | Cc1ccccc1C1=N/C(=C/c2cccnc2)C(=O)O1 | -4.88% (inactive) | 6.23%
57 | N#CC(=NNc1cccc(F)c1)C(=O)C1CC1 | 0.893% (inactive) | -0.741%
58 | O=C(CC(=O)NC1CCCCC1)NN=Cc1ccccc1Cl | 2.92% (inactive) | 1.5%
59 | CC(=O)OCC1OC(CC=NOCC(O)C2OC3OC(C)(C)OC3C2O)C=CC1OC(C)=O (centres undefined) | 9.33% (inactive) | 7.61%
60 | COc1cccc(C=NNc2ncnc3c2ncn3Cc2ccccc2)c1O | 7.12% (inactive) | 2.3%
61 | O=C1NC(Cc2ccccc2)C(=O)N2C1C[C@]1(Br)c3ccccc3N(S(=O)(=O)c3ccccc3)C21 (some centres undefined) | 4.31% (inactive) and 12.8% (inactive) | 6.26% and 10.9%
62 | COC(=O)c1ccc(C=NN2C(C)CCCC2C)cc1 (centres undefined) | 12.1% (inactive) | 0.227%
63 | COc1ccc(Cl)cc1NC(=O)CC(C)=NNC(=O)COc1ccc(C)cc1 | 13.3% (inactive) | 3.14%

Row | SMILES | fluorescence inhibition | growth inhibition
64 | CC1CN=C(Nc2ccccc2)N1CCCC1CCCCC1 (centres undefined) | 7.1% (inactive) | 4.93%
65 | CN(C)c1ccc(C=NNC(=O)c2nonc2N)cc1[N+](=O)[O-] | 2.61% (inactive) | -5.42%
66 | CC(C)(C)OC(=O)CC1CC=CCC(CC(=O)NC(CO)Cc2ccccc2)C(=O)NC(C(C)(C)C)COC1=O (centres undefined) | 0.171% (inactive) and 3.19% (inactive) | 4.91% and 7.16%
67 | O=C(NN=Cc1ccccc1)C(O)c1ccccc1 (centres undefined) | -2.65% (inactive) | -6.95%
68 | CCOC(=O)C1=C(N)n2c(sc(=Cc3ccncc3)c2=O)=C(C(=O)OCC)C1c1ccncc1 (centres undefined) | -2.3% (inactive) | -3.45%
69 | Cc1ccc(S(=O)(=O)NN=Cc2ccc(OC3CSC3)cc2)cc1 | -5.05% (inactive) | 2.12%
70 | O=C(NN=Cc1cccc([N+](=O)[O-])c1)c1ccc(CN2CCOCC2)cc1 | 4.86% (inactive) | 16.6%
71 | CCC(=NNC(C)=O)c1ccc(OC(F)F)cc1 | 18.5% (inactive) | -1.52%
72 | CCC(=NNC(=O)CSCc1ccccc1Br)c1ccc2c(c1)OCCO2 | 0.753% (inactive) | 1.89%
73 | COc1ccc(C(=O)NN=C(c2ccccc2)c2ccccn2)cc1 | -1.57% (inactive) | 6.08%
74 | CCOC(=O)C1=C(C)CC(=NNC(=O)c2ccccc2O)CC1 | 19.7% (inactive) | 25.6%
75 | Nc1nonc1C(=O)NN=Cc1ccc([N+](=O)[O-])o1 | 52.4% (active) | 31.3%
76 | CC(=NNC(=O)c1cc2ccccc2cc1O)c1ccc2c(c1)OCO2 | -11.6% (inactive) | 0.0347%
77 | CC(=NNC(=O)c1cc(-c2ccc(Cl)s2)[nH]n1)c1ccco1 | 0.382% (inactive) | 4.98%
78 | O=C(NN=Cc1ccc2nccnc2c1)c1ccc(Br)cc1 | -2.27% (inactive) | -1.22%
79 | COc1ccc(C2CC(=O)C=C(c3ccc(OC(F)(F)F)cc3)C2)cc1OC (centres undefined) | -7.53% (inactive) | 0.871%
80 | C/C(C=NNC(=O)Cc1cccs1)=C\c1ccco1 | 8.51% (inactive) | 5.57%
81 | Cc1c(C=NNC(=O)c2ccc(F)cc2)cnn1C | 2.95% (inactive) | 1.5%
82 | COc1ccc2c(c1)C1C(CO2)C(c2ccccc2)[C@]2(C)C(=O)Nc3cc(F)c(F)cc3C(=O)N12 (some centres undefined) | 12.4% (inactive) | 11.9%
